Measured values: PubChem BioAssay (NCI)
About 83,000 compounds went through this panel and 20% of them were active in at least one assay; those are over-represented in the sample as a whole.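 Interpretation: 100, growth as untreated; towards 0, rising growth inhibition; 0, no net growth; 0 to -100, cell death. Compounds scoring below 10 were considered active.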 A number with no mark means an inactive call. Activity calls are given as the source filed them.

Experiments:
Assay in all cases: NCI-60 one-dose screen, 48 h (100 = growth as untreated, 0 = no growth, -100 = all killed)
Details in all cases: 10 µM unless noted
NCI-H23 lung = test system: NCI-H23 lung
NCI-H226 lung = test system: NCI-H226 lung
HOP-62 NSCLC = test system: HOP-62 NSCLC
NCI-H460 lung = test system: NCI-H460 lung
HOP-92 NSCLC = test system: HOP-92 NSCLC
NCI-H522 lung = test system: NCI-H522 lung
A549/ATCC NSCLC = test system: A549/ATCC NSCLC
786-0 renal = test system: 786-0 renal
COLO 205 colon = test system: COLO 205 colon
DU-145 prostate = test system: DU-145 prostate
K-562 leukemia = test system: K-562 leukemia
MALME-3M melanoma = test system: MALME-3M melanoma
MDA-MB-231 breast = test system: MDA-MB-231 breast
RXF 393 renal = test system: RXF 393 renal
SF-268 CNS = test system: SF-268 CNS
SF-295 CNS = test system: SF-295 CNS
SF-539 CNS = test system: SF-539 CNS
UACC-257 melanoma = test system: UACC-257 melanoma
M14 melanoma = test system: M14 melanoma
NCI-H322M lung = test system: NCI-H322M lung

Row | Structure (SMILES) | growth (NCI-H23 lung) | growth (NCI-H226 lung) [%] | growth (HOP-62 NSCLC) | growth (NCI-H460 lung) | growth (HOP-92 NSCLC) | growth (NCI-H522 lung) | growth (A549/ATCC NSCLC) | growth (786-0 renal) | growth (COLO 205 colon) | growth (DU-145 prostate) | growth (K-562 leukemia) | growth (MALME-3M melanoma) | growth (MDA-MB-231 breast) | growth (RXF 393 renal) | growth (SF-268 CNS) | growth (SF-295 CNS) | growth (SF-539 CNS) | growth (UACC-257 melanoma) | growth (M14 melanoma) | growth (NCI-H322M lung)
1 | Nc1ccc(-c2cc3c(NCc4ccccc4)ncnc3s2)cc1 | 66.6% | 65.9 | 92.1% | 90.7% | 85.5% | 72.5% | 70.9% | 79.2% | 108% | 55.8% | 61.8% | 91.3% | 86% | 74.2% | 86.9% | 83.5% | 86% | 85.8% | 103% | 
2 | O=C(Cc1ccc(/C=C/C(=O)c2ncc[nH]2)cc1)Nc1ccccc1 | 39.8% | 87.7 | 49.9% | 11.7% |  | 31.2% | 57.2% | 32.8% | 45.5% | 17.8% |  | 98.2% | 70.7% | 42.9% | 51.5% | 69.7% | -23.3% (active) | 97.2% | 73.6% | 
3 | O=S(=O)(Nc1ccc(I)cc1F)c1ccc(-c2cnc(C3CC3)o2)cc1 | 71.2% | 80.2 | 52.4% | 38.4% | 62.1% | 31.2% | 50.6% | 69.1% | 68.4% | 78.2% | 13.2% | 50.9% | 61% | 73% | 63.3% | 28.6% | 44.1% | 63.1% | 37.4% | 
4 | CSc1nc(Nc2cccc(NC(=O)/C(C#N)=C/c3c(Cl)cccc3Cl)c2)c(C#N)c(-c2cccc([N+](=O)[O-])c2)n1 | 57.9% | 64.9 | 89.7% | 71.7% | 59.8% | 38.8% | 92% | 54% | 76% | 58% | 20.4% | 96.5% | 52.5% | 68.3% | 59.6% | 92% | 65.2% | 73.5% | 22.6% | 
5 | Nc1n[nH]c2cc(F)c([C@@H]3Nc4ccc5[nH]ncc5c4[C@H]4C5CCC(C5)[C@@H]34)cc12 (stereo not given in full) | 26.4% |  | 26.1% | -11.2% (active) | 45.7% | -19% (active) | 8.81% (active) | 25.4% | -26.9% (active) | -7.54% (active) | 11.5% | 73% | 35.8% | 54.2% | 9.83% (active) | 6.25% (active) | -31% (active) | 53.1% | -1.74% (active) | 54.7%
6 | CCOC(=O)c1cc(C(=O)c2ccc(O)c(O)c2)n2ccc(-c3ccn4c(C(=O)c5ccc(O)c(O)c5)cc(C(=O)OCC)c4c3)cc12 | 96.7% |  | 99.7% | 101% |  | 82.7% | 92.3% | 87% | 102% | 93.8% |  | 105% | 52.6% | 86.5% | 88.5% | 102% | 92.5% | 100% | 93.2% | 94.3%
7 | CC(=O)c1cc2c(N)c(C(=O)Nc3cccc(F)c3C)sc2nc1C | 94.2% |  | 73.8% | 83.1% | 73.1% | 82.1% | 56.5% | 92.1% | 74.3% | 99.1% |  | 94% | 82.1% | 96.6% | 94.3% | 82.4% | 93.5% | 74.5% | 65.2% | 95.7%
8 | COc1ccc(Nc2nc(SC)nc(-c3cccc([N+](=O)[O-])c3)c2C#N)cc1 | 73.6% |  | 44.5% | 30.4% | 61.3% | 80.8% | 31.4% | 21.8% | 81.5% | 80.6% | 93.6% | 61.7% | 45.1% | 60% | 71.6% | 69.3% | 69% | 89.5% | 74.9% | 65.8%
9 | O=C(Cc1ccc(/C=C/C(=O)c2ncc[nH]2)cc1)Nc1ccc(F)cc1 | 24.2% |  | 20.5% | 1.46% (active) | 69.7% | 22.2% | 25.6% | 23.7% | 20.5% | 15.9% |  | 96.6% | 22.6% | 19.3% | 27.7% | 33.1% | -21.7% (active) | 92.1% | 54.9% | 33.3%
10 | C=CC(=O)Nc1cccc(-c2nc(SC)nc(NCCc3ccc(OC)c(OC)c3)c2C#N)c1 | 47.6% |  | 75.1% | 74.6% | 62.2% | 39.2% | 46.9% | 68.2% | 77.8% | 56.9% | 31.2% | 54.8% | 64.1% | 59.4% | 61.9% | 43% | 65.6% | 29.7% | 26.9% | 90.9%
11 | COc1ccc(NC(=O)c2ccc(/C=C/C(=O)c3ncc[nH]3)cc2)cc1 | 64.7% |  | 79.1% | 64% |  | 51.4% | 81.5% | 67.1% | 72.4% | 34.1% |  | 95.1% | 91.6% | 76.9% | 72.4% | 88.4% | 64.1% | 97.8% | 87.3% | 85.4%
12 | C#CCOc1ccc2ncnc(NCc3cccc(NC(=O)CCl)c3)c2c1 | 36.6% [8.25 µM] |  | 0.209% [8.25 µM] (active) | 28.2% [8.25 µM] | 54.4% [8.25 µM] | -62.8% [8.25 µM] (active) | 50.4% [8.25 µM] | 39.2% [8.25 µM] | 54% [8.25 µM] | 77.9% [8.25 µM] | 11.7% [8.25 µM] | 57.4% [8.25 µM] | 45.3% [8.25 µM] | 42.3% [8.25 µM] | 41.9% [8.25 µM] | 93.9% [8.25 µM] | 49.5% [8.25 µM] | 63.8% [8.25 µM] | 51.3% [8.25 µM] | 82.3% [8.25 µM]
13 | O=C1NC(=Nc2ccc(O)cc2)S/C1=C\c1cccc(Cl)c1 | 88.2% |  | 76.1% | 86.3% | 72.5% | 76.3% | 54.9% | 67.1% | 102% | 84.5% | 21.9% | 88.7% | 96.2% | 75.1% | 74.1% | 69.1% | 68.6% | 95.9% | 56.7% | 83.7%
14 | CCCc1cc(=O)n2c(C(=O)Nc3ccc(F)cc3)c(C(=O)Nc3ccc(F)cc3)sc2n1 | 81.9% [30 µM] |  | 27.8% [30 µM] | 52% [30 µM] | -36.3% [30 µM] (active) | 62.7% [30 µM] | 34.1% [30 µM] | 17.6% [30 µM] | 71.4% [30 µM] | 82.1% [30 µM] | 75.1% [30 µM] | 38.5% [30 µM] | 44.2% [30 µM] | 10.4% [30 µM] | 18.1% [30 µM] | 73% [30 µM] | 63.2% [30 µM] | 67.2% [30 µM] | 70.9% [30 µM] | 54.8% [30 µM]
15 | COc1cc(-c2nc3ccccc3[nH]2)ccc1OCC(=O)N=Nc1c(O)[nH]c2ccc(Cl)cc12 | -42.4% (active) |  | -61.5% (active) | -75.8% (active) | -36.2% (active) | -43.4% (active) | 35.6% | -79.9% (active) | -48.5% (active) | -37.8% (active) | -25.4% (active) | -66.9% (active) | -87.4% (active) | -56.5% (active) | -72.9% (active) | -68.8% (active) | -83.9% (active) | -18.7% (active) | -71.7% (active) | -7.85% (active)
16 | COC(=O)c1ccc(Cn2cnc3c(N)ncnc32)cc1 | 103% |  | 97% | 115% | 92.1% | 69.6% | 104% | 114% | 109% |  | 89.4% |  | 87.7% | 102% | 114% | 109% | 92.1% | 116% | 110% | 106%
17 | CN(CCCCCl)P(=O)(OCc1ccc([N+](=O)[O-])o1)C(F)(F)c1ccc(CC(=O)NC[C@@H](O)/C=C\[C@@H](O)[C@H](CO)Cc2ccccc2)cc1 (stereo not given in full) | 92.8% |  | 96.6% | 102% | 135% | -2.39% (active) | 85.3% | 107% | 103% | 105% | 50.2% | 92.1% | 89.3% | 100% | 98.5% | 98.3% | 102% | 92.2% | 95.3% | 
18 | CC(=O)c1cc2c(N)c(C(=O)Nc3cccc4ccccc34)sc2nc1C | 34.6% |  | 38.9% | 7.21% (active) | 61.6% | 13% | 22% | 31.6% | -27% (active) | 15.5% |  | 56.2% | 26.2% | 10.4% | 56.3% | 19.8% | -15% (active) | 59.8% | 3.93% (active) | 45.4%
19 | CCNC(=O)Oc1ccc(/C(=C(\C)c2ccc(Cl)cc2)c2ccc(OCCN(CC)CC)cc2)cc1 | 65.6% |  | 54.6% | 7.6% (active) | 57.9% | 55.4% | 45.8% | 24.7% | -57.8% (active) | 67.6% |  | -50.6% (active) | 44.3% | 31.4% | 51.7% | 21.3% | 58.2% | -54.9% (active) | -63.3% (active) | 68.7%
20 | COc1ccc2c(c1)O/C(=C\c1cccc(OCC(=O)Nc3nc4c(s3)CCCC4)c1)C2=O | 37.8% |  | 103% | 115% | -23.4% (active) | -91.4% (active) | 94.6% | 89.9% | 113% | 42.8% | 24.5% | 109% | 65.9% | -15.4% (active) | 89.4% | 75.8% | 87.8% | 95.1% | 90.9% | 95.4%
21 | Cc1nn(-c2ccc(F)cc2)c2ncnc(Oc3ccc(NC(=O)Nc4ccc(Cl)c(C(F)(F)F)c4)cc3)c12 |  | 103 | 105% | 101% | 104% | 99.7% | 96.2% | 106% | 109% | 106% | 105% | 100% | 103% | 107% | 93.4% | 102% | 96.8% | 99.9% | 106% | 100%
22 | N#Cc1cnn(-c2nc3c(Cl)cccc3s2)c1N | 82.6% |  | 81.3% | 73.4% | 38.8% | 67.7% | 83.6% | 89.4% | 92.3% | 96% | 92.8% | 85.9% | 60.6% | 92.7% | 87% | 82.3% | 82.2% | 102% | 96.1% | 95%
